From PubChem BioAssay (NCATS)
“And” between values parts separate entries of the source, which are not always exact repeats. Identical values can stand only once. Records with an inconclusive call do not appear. The source made the active and inactive calls. Calls come from the whole dose curve; as a rule, active = well fitted activation curve with a large enough effect; inconclusive = small, poorly fitted or top-dose-only effect; inactive = no such curve, though single readings can be large or run the other way.

Biological target: Cellular tumor antigen p53 (Homo sapiens) (UniProt P04637)
Test: Primary qHTS for small molecule compounds that upregulate eGFP-tagged delta133p53alpha (in N-terminal) cells. (AID 2060322); note: nearly all actives have a fitted effect of over 75% in size;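 for activation: cells pre-induced with doxycycline then dosed without doxycycline; series mostly up to about 56 µM; 0% = DMSO vehicle and 100% = reference activator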
Conditions: NCI-H358 eGFP-delta133p53alpha fluorescence, 24 h; activation: active compounds read high
How it was run: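 NCI-H358 cells pre-induced 24 h with 10 ng/ml doxycycline for eGFP-delta133p53alpha, plated dox-free and exposed 24 h at 37C to titrated compounds. Fixed, Hoechst-stained; gated GFP peak intensity by laser scanning cytometry, normalized to DMSO (0%) and 57.5 uM 5-azacytidine (100%).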
Potency is the fitted concentration of half-maximal effect.

Sequence of Cellular tumor antigen p53 (Homo sapiens) (P04637 whole entry, looked up): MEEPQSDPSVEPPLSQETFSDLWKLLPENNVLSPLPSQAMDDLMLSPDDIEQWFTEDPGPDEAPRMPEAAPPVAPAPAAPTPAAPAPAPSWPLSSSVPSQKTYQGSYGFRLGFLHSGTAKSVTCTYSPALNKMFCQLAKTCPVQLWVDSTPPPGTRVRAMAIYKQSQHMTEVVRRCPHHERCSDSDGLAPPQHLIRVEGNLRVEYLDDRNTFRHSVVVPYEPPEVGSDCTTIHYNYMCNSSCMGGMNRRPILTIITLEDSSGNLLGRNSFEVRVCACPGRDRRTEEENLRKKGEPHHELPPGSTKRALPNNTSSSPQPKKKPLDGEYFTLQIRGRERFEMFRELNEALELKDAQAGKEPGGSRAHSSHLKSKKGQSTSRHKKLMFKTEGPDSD

Q: Which activation does the source give for `NC(=O)NNc1ccccc1` here?
A: 0.565% (inactive)

Q: `Cc1cc(O)c2ccccc2c1O` was tested. Which Potency did it give?
A: 34.7 µM (active)

Q: For `CC[C@H]1OC(=O)[C@H](C)[C@@H](O[C@H]2C[C@@](C)(OC)[C@@H](O)[C@H](C)O2)[C@H](C)[C@@H](O[C@@H]2O[C@H](C)C[C@H](N(C)C)[C@@H]2O)[C@](C)(O)C[C@@H](C)CN(C)[C@H](C)[C@@H](O)[C@]1(C)O`, which activation is on record?
A: 2.23% (inactive)

Q: How did the activation turn out when `CN(C)CCC[C@@]1(c2ccc(F)cc2)OCc2cc(C#N)ccc21` was run?
A: 15.3% (inactive)

Q: With `Nc1ccc(S(=O)(=O)Nc2ccc(Cl)nn2)cc1` as the compound, how does the activation read?
A: 2.51% (inactive)

Q: For `C=CCSCC1Nc2cc(Cl)c(S(N)(=O)=O)cc2S(=O)(=O)N1` (stereo not given), which activation is on record?
A: -36.8% (inactive)

Q: With `CCOc1cc(NC(C)=O)ccc1C(=O)OC` as the compound, how does the activation read?
A: -3.95% (inactive)

Q: For `O=C(c1cc(O)c(O)c(O)c1)c1ccc(O)c(O)c1O`, which activation is on record?
A: 23.2% (inactive)

Q: `CC1CCc2cc(F)cc3c(=O)c(C(=O)O)cn1c23` (stereo not given) was tested. Which activation did it give?
A: 23.2% (inactive)

Q: `CCCCCCCCCCCCCCCCCCN(C)C` was tested. Which activation did it give?
A: -22.6% (inactive)

Q: For `O=C(Cn1ccnc1[N+](=O)[O-])NCCO`, which activation is on record?
A: -9.21% (inactive)

Q: How did the activation turn out when `O=C(O)c1ccccn1` was run?
A: 17.6% (inactive)

Q: How did the activation turn out when `CCOC(N)=O` was run?
A: -2.82% (inactive)

Q: For `Nc1ccc(C(=O)N2CC3CC(CN(Cc4ccccc4)C3)C2)cc1`, which activation is on record?
A: -6.21% (inactive)

Q: `CC(C)(C)C(=O)NCCCC(=O)O` was tested. Which activation did it give?
A: -17.6% (inactive)

Q: For `CCCCCCCCCCCCCCCC(=O)OC(C)C`, which activation is on record?
A: -15.3% (inactive)

Q: `Cc1cccc(C)c1OCC(=O)N[C@@H](Cc1ccccc1)[C@@H](O)C[C@H](Cc1ccccc1)NC(=O)[C@H](C(C)C)N1CCCNC1=O` was tested. Which activation did it give?
A: -5.4% (inactive) and 28.8% (inactive)

Q: How did the activation turn out when `N[C@@H](Cc1cc(I)c(O)c(I)c1)C(=O)O` was run?
A: 4.18% (inactive)

Q: `CC(=O)Nc1c(I)cc(I)c(C(=O)O)c1I` was tested. Which activation did it give?
A: -3.95% (inactive)

Q: How did the activation turn out when `O=C(CCOCCOCCOCCOCCC(=O)Nc1c(I)cc(I)c(C(=O)O)c1I)Nc1c(I)cc(I)c(C(=O)O)c1I` was run?
A: -9.21% (inactive)

Q: `Cc1[nH]c(C=C2C(=O)Nc3ccc(S(=O)(=O)N(C)c4cccc(Cl)c4)cc32)c(C)c1C(=O)N1CCN(C)CC1` was tested. Which Potency did it give?
A: 6.11 µM (active)

Q: Which activation does the source give for `OC[C@H]1O[C@@H](Oc2cc(O)cc(C=Cc3ccc(O)cc3)c2)[C@H](O)[C@@H](O)[C@H]1O` here?
A: 9.98% (inactive)

Q: For `CCC(C=C[C@@H]1OC(=O)C=C[C@H]1C)=C[C@H](C)CC=CC(C)=C[C@@H](C)C(=O)[C@@H](C)[C@H](O)[C@@H](C)CC(C)=CC(=O)O`, which Potency is on record?
A: 0.287 µM (active)

Q: For `Cc1cc(O)c(C)c(C)c1O`, which activation is on record?
A: 17.5% (inactive)

Q: With `COC(=O)c1nc(Cl)c(Cl)nc1N` as the compound, how does the Potency read?
A: 27.6 µM (active)

Q: `CCc1c(C(=O)Nc2cc(S(=O)(=O)N(CC)CC)ccc2O)[nH]c(C)c1C(C)=O` was tested. Which activation did it give?
A: -38% (inactive)

Q: For `N#CC(=C(O)c1ccc(Cl)cc1Cl)c1nc2cc(Cl)ccc2c(=O)[nH]1`, which activation is on record?
A: 7.18% (inactive)

Q: `CC1CCC2(OC1)OC1CC3C4CCC5C[C@@H](O[C@@H]6O[C@H](CO[C@@H]7OC[C@@H](O)[C@H](O)[C@H]7O)[C@H](O)[C@H](O)[C@H]6O)CC[C@]5(C)C4CC[C@]3(C)C1C2C` (stereo not given in full) was tested. Which activation did it give?
A: 8.4% (inactive)

Q: `CN(C)CC[C@H](c1ccc(Cl)cc1)c1ccccn1` was tested. Which activation did it give?
A: 26.7% (inactive)

Q: How did the activation turn out when `O=C(O)c1ccccc1Nc1cc(Cl)ccc1C(=O)O` was run?
A: -31% (inactive)

Q: With `C[C@H]1C[C@H](O)c2ccsc2S1(=O)=O` as the compound, how does the activation read?
A: -26.6% (inactive)

Q: For `CCCCOCCOC(=O)c1cccnc1`, which activation is on record?
A: -10.7% (inactive)

Q: With `O=c1[nH]c(=O)n([C@H]2C[C@@H](O)[C@@H](CO)O2)cc1F` as the compound, how does the activation read?
A: -18.9% (inactive)

Q: Which activation does the source give for `COc1ccc(OC(=O)N(CC(=O)O)Cc2ccc(OCCc3nc(-c4ccccc4)oc3C)cc2)cc1` here?
A: -10.7% (inactive)

Q: Which activation does the source give for `O=C(O)CCC(=O)OC[C@@H](NC(=O)C(Cl)Cl)[C@H](O)c1ccc([N+](=O)[O-])cc1` here?
A: 15.1% (inactive)

Q: How did the activation turn out when `CCCCCCCCCCOc1cc2c(=O)c(C(=O)OCC)c[nH]c2cc1OCC` was run?
A: -12.6% (inactive)

Q: Which activation does the source give for `CCCC(=O)OCOC(=O)C1=C(C)NC(C)=C(C(=O)OC)C1c1cccc(Cl)c1Cl` (stereo not given) here?
A: -26.6% (inactive)

Q: How did the activation turn out when `CCOC(=O)C(C#N)=C(c1ccccc1)c1ccccc1` was run?
A: -3.35% (inactive)

Q: `CN[C@@H]1[C@@H](O)[C@@H](O[C@@H]2[C@@H](O)[C@H](O[C@H]3O[C@H](CN)[C@@H](O)[C@H](O)[C@@H]3O)[C@@H](N)C[C@@H]2NC(=O)[C@@H](O)CN)OC[C@]1(C)O` was tested. Which activation did it give?
A: -2.48% (inactive)

Q: `O=C(C=Cc1c(C(=O)O)[nH]c2cc(Cl)cc(Cl)c12)Nc1ccccc1` was tested. Which activation did it give?
A: 33.2% (inactive)
